This excerpt belongs to a sample that is enriched for hits.
ST2 inh – inhibitors of human ST2 (IL1RL1) binding to IL-33, primary screen, biochemical, AlphaLISA | Interleukin-1 receptor-like 1 (Homo sapiens), Q01638 | AlphaLISA ST2-Fc/biotin-IL-33 interaction, 1 h | inhibition, % for hits at 17 µM | 78,000 tested, 2.3% active; in the data active = inhibition above about 30%
Target sequence (Q01638 whole entry, looked up): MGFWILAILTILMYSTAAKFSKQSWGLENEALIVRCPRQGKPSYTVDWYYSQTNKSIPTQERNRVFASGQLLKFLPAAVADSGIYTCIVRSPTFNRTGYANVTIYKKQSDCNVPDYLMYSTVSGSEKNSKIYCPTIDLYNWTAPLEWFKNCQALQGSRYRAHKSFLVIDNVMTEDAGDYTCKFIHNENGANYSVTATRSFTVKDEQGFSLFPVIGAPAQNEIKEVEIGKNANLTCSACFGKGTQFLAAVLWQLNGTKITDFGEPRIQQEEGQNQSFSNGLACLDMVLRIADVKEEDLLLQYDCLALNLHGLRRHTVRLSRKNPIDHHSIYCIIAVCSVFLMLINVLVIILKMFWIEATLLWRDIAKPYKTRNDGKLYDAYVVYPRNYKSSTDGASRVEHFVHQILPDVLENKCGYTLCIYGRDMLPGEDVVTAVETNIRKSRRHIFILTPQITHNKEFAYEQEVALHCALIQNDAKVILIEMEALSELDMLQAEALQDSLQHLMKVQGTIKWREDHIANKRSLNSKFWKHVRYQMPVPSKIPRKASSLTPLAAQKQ
* = called active by the depositor; i = inactive.

SMILES | ST2 inh
CCc1cc(C(=O)O)c(NC(=O)c2cccc(C)c2)s1 | i
COc1ccc(C(=O)N2CCN=C2SCc2ccc(Br)cc2)cc1OC | i
O=C(c1ccccc1)c1ccc(/C=C/c2ccccn2)cc1 | 55%*
N#C/C(=C\c1ccc(Br)o1)c1nc(-c2ccc(Cl)cc2)cs1 | 31%*
CCn1cnnc1CCNC1CSCCSC1 | i
Cc1ccc(OCC(=O)Nc2cc(-c3nc4ncccc4o3)ccc2Cl)cc1C | 30%*
CC(C)OC(=O)c1cccc(N2C(=O)C3C4CCC(C4)C3C2=O)c1 (stereo not given) | i
COC(=O)c1c(NC(=O)COc2ccc(C(C)(C)C)cc2)sc2c1CCC2 | i
COc1cccc(Nc2nc(-c3ccc(F)cc3)cs2)c1 | i
CC(C)N1C(=O)S/C(=C\c2ccc(-c3cccc(C(=O)O)c3)o2)C1=O | i
O=C(O)c1ccc2c(c1)C(=O)N(c1cccc(Cl)c1)C2=O | i
CCCc1ccc(CN2CCCC(c3nn(C)c(=O)n3CC)C2)o1 (stereo not given) | i
COc1ccc(/C=c2\sc3n(c2=O)CN(c2ccc(C)cc2)CN=3)cc1 | 31%*
CC(=O)c1cccc(Nc2ncnc3c2cnn3-c2ccc(C)cc2C)c1 | i
O=C(CN1CCCC1)N1CCCc2c1c(=O)oc1ccc(O)cc21 | i
Cc1cccc(-c2cc(O)cc3sc(=O)oc23)c1 | i
O=C1c2cccc([N+](=O)[O-])c2C(=O)N1c1nc(-c2ccccc2)cs1 | i
NC(=O)c1cc(NC(=O)c2ccc([N+](=O)[O-])cc2)c(Cl)cc1Cl | i
CCO/C=C1\c2cc([N+](=O)[O-])ccc2-c2c1cc([N+](=O)[O-])cc2[N+](=O)[O-] | 54%*
Nc1ccc(-c2cc(N)n(-c3ccc(Oc4ccccc4)c(S(=O)(=O)O)c3)n2)cc1 | i
COc1ccc(C)cc1NC(=O)C(C)C | i
COc1cccc(N2C(=O)NC3CC2(C)Oc2ccccc23)c1 (stereo not given) | i
CCC(C)NC(=O)c1ccc2c(c1)N(Cc1ccc(C)cc1)CCS2 (stereo not given) | i
Cc1cc(C)c(C#N)c(SCC(=O)Nc2ccc(F)cc2)n1 | i
COc1ccc(C2C(C(C)=O)=C(O)C(=O)N2Cc2ccccc2)cc1 (stereo not given) | i
SMILES | ST2 inh
COc1ccc(CNc2ccc3c(c2)ncn3C2CCCCC2)cc1OC | 33%*
CC(C)(C)CC(=O)Nc1ccc([N+](=O)[O-])cc1 | i
CC1=NN(c2cccc(Cl)c2)C(=O)/C1=C\c1ccc(-c2cc([N+](=O)[O-])ccc2O)o1 | 91%*
Cc1cc(OCC(=O)Nc2ccc3c(c2)OCO3)cc(C)c1Br | i
Cn1c(SCC(=O)c2cccs2)nnc1-c1ccccc1 | i
O=[N+]([O-])c1ccc(Nc2nc(N3CCOCC3)nc(N3CCOCC3)n2)cc1 | i
Cc1ccnc(NC(=O)c2ccc(C(=O)Nc3cc(C)ccn3)cc2)c1 | i
CCCCN(C)C(=O)CCC(=O)Nc1ccc2nc(N3CCN(C)CC3)cc(C)c2c1 | i
COC(=O)CCCC(=O)NC1CCCN(c2ccc(C(F)(F)F)cn2)C1 (stereo not given) | i
Cc1ccc(Nc2nc(-c3ccc([N+](=O)[O-])cc3)cs2)cc1C | 33%*
CSc1cccc(CNC(=O)c2ccc(S(N)(=O)=O)cc2)c1 | i
Cc1nc2ccccc2c2c1C(=O)N(c1ccc3c(c1)OCO3)C2=O | 51%*
O=C(Nc1cc2cc(Br)ccc2oc1=O)c1ccc(Cl)cc1 | i
COc1ccc(C2=NN3C(C2)c2ccccc2OC3c2ccco2)cc1 (stereo not given) | i
CC(C)n1cc(C(=O)NCC2CCCCC2)c(=O)c(C(=O)N(C)Cc2cccs2)c1 | i
COc1ccc2c(c1)CN(c1ccc(C(=O)O)cc1)CO2 | i
Cc1ccccc1OCC(=O)N1N=C(c2ccc(Br)cc2)CC1(O)C(F)(F)F (stereo not given) | i
O=C(Nc1nonc1NC(=O)C1CC1)C1CC1 | i
Cc1cc(C)nc(NC(=O)CCCC(=O)O)c1 | i
Cc1cc(C)n2nc(C(=O)N(C)CC3CCCCO3)nc2n1 (stereo not given) | i
CCOc1ccccc1-c1c(C#N)c(N)nc(OC)c1C#N | i
COc1cc(/C=C2/NC(=O)NC2=O)cc(OC)c1O | i
Cc1cccc(C)c1OCC(O)CN1CCN(c2ccc(F)cc2)CC1 (stereo not given) | i
Nc1ccc(-c2nnc(-c3ccc(N)cc3)o2)cc1 | 37%*
CCOC(=O)N1CCN(C(=O)Nc2ccc3nc(C)c(C)nc3c2)CC1 | i
COc1cc2ccccc2cc1C(=O)Nc1nc(-c2cc3ccccc3oc2=O)cs1 | i
O=c1c2ccccc2cnn1CCCCOc1ccc(Cl)cc1 | i

High-throughput results (PubChem)
